Compound activity: PubChem, several laboratories
Only some compounds are listed: those with a hit (about 2% of all), similar ones and a draw of the others.
A3G deaminase: APOBEC3G (human) deaminase inhibition | Q9HC16 | recombinant A3G, ssDNA deamination FAM/TAMRA fluorescence | inhibition, % at 20 µM | 0.28% of 330,000 active;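 active = inhibition of at least 40% at 20 µM, with no more than 30% in the related APOBEC3A deaminase screen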;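 note: plate controls were DMSO wells with A3G for no effect and wells lacking A3G enzyme for full effect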
Target sequence (Q9HC16 whole entry, looked up): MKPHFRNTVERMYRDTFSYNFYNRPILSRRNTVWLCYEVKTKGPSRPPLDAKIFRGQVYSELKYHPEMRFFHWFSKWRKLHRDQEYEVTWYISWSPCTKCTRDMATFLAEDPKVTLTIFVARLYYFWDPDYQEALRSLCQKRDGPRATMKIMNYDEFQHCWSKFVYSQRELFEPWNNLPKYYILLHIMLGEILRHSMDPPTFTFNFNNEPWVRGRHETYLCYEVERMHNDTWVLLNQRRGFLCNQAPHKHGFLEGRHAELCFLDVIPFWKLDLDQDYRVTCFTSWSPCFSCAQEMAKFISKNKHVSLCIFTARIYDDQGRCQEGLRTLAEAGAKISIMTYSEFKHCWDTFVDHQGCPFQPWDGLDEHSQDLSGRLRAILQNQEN
CTSL1 counter: counter-screen for PFM18AAP inhibitors: inhibitors of F. hepatica cathepsin L1. recombinant F. hepatica cathepsin L1, Z-Leu-Arg-MCA fluorescence. inhibition, % at 5.96 µM. 0.49% of 300,000 active. AID 1906;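 active = inhibition above the mean of all tested compounds plus 3 SD, set per screening campaign, cut at about 17% in these data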;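 note: 0% = plate median of test compound wells and 100% = 1 µM Z-Phe-Ala-diazomethylketone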
sPLA2-III inh: Inhibits HGIII-sPLA2 liposome hydrolysis, primary screen. Q9NZ20. QFRET BODIPY PC-A2 liposome hydrolysis, fluorescence. inhibition, % at 12.2 µM. 0.56% of 370,000 active;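 active = inhibition above mean plus 3 SD of compounds lying within the high and low control bounds, cut at about 19% in these data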;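 note: 0% = median of test compound wells and 100% = no enzyme DMSO wells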
NALP1 yeast inh: NALP1 inhibition; S. cerevisiae NALP1/ASC/caspase-1 growth, X-gal OD620, 72 h; inhibition, % at 10 µM; 0.61% of 280,000 active; in the data active = inhibition mostly above about 24%, no sharp cut-off; inactive = mostly below about 32%
APOBEC3A inh: blocks human APOBEC3A ssDNA deamination; P31941; recombinant A3A, FAM/TAMRA ssDNA deamination fluorescence; inhibition, % at 20 µM; 0.41% of 330,000 active; AID 493011;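 active = at least 40% inhibition at 20 µM here, with at most 30% in a related deaminase screen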;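 note: plate controls were A3A with DMSO for no effect and wells lacking A3A enzyme for full effect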
Target sequence (P31941 whole entry, looked up): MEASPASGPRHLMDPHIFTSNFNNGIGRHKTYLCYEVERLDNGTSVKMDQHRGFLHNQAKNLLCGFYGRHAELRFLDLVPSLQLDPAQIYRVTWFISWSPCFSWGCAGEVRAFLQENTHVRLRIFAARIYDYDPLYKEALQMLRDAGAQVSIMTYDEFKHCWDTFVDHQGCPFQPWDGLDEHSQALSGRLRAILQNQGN
sPLA2 confirm: human GIII-sPLA2 inhibition, confirmation; shares compounds with sPLA2-III inh; recombinant hGIII-sPLA2, BODIPY PC-A2 QFRET fluorescence; inhibition, % at 12.2 µM; 34% of 2,000 active; AID 743280;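 active = mean inhibition across triplicates above the hit cutoff set in the earlier primary screen, cut at about 19% in these data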;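 note: 0% = enzyme with DMSO and 100% = DMSO wells lacking enzyme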
BODIPY interf: optically interferes with 535nm fluorescence in sPLA2 counter-screen; shares compounds with sPLA2-III inh; 8.5% of 2,000 active; BODIPY FL product fluorescence interference, QFRET; inhibition, % at 12.2 µM;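 active = average inhibition above the solvent-only control mean plus 3 SD, cut at about 6% in these data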;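 note: 0% = DMSO with substrate plus product and 100% = DMSO with substrate alone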
BODIPY interf DR: counter-screen for HGIII-sPLA2 inhibitors: 535nm fluorescence interference, dose response | shares compounds with sPLA2-III inh | BODIPY FL product fluorescence interference, cell-free | IC50, µM | 240 tested, under 10 active | AID 743455;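 active = IC50 at or below 10 µM; inactive = IC50 above 10 µM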
Numbers without * were called inactive; x = no result shown.

SMILES	A3G deaminase	CTSL1 counter	sPLA2-III inh	NALP1 yeast inh	APOBEC3A inh	sPLA2 confirm	BODIPY interf	others
CCCC[C@@H](CNC)NC[C@H](NCCCCC1CCCCC1)C(C)C	-14.2	1.6	29.1*	-2.9	-3.8	-5.0	-27.9
CCCn1c(=S)[nH]c2cc(C(=O)N3CCN(C4CCCCC4)CC3)ccc2c1=O	0.6	1.9	20.3*	-30.8	-1.6	12.7	-12.7
Cc1ccc(-c2nc(SC(C)C(=O)NC3CC3)n[nH]2)cc1 (centres undefined)	x	x	-9.1	x	x	x	x
CN1CCN(CC(=O)Nc2ccccc2C(F)(F)F)CC1	-2.9	1.7	22.4*	-12.3	0.5	6.6	-4.6
Cc1ccc(NC(=O)c2cc(-c3ccc(C)o3)nc3ccccc23)cc1	4.9	0.7	8.0	-1.2	6.3	x	x
CC(C)CCNC(=O)c1ccc(Cn2c(=S)[nH]c3ccccc3c2=O)cc1	-5.4	2.1	21.4*	5.7	-1.9	19.8*	-11.2
CCc1nc(SCC(=O)Nc2ccc(N(C)C)cc2)c2ccccc2n1	-2.4	2.2	22.2*	x	4.1	23.1*	-0.6
O=C(NCCS(=O)(=O)NCc1ccccc1)c1ccccc1	-8.9	2.4	19.4*	x	-5.0	-0.7	-5.3
O=C(NN1C(=O)C2C3C=CC(C3)C2C1=O)c1ccncc1 (centres undefined)	-6.4	4.0	6.7	14.1	-4.1	x	x
COc1cccc(C=NNC(=S)NC2CC3CCC2C3)c1O (centres undefined)	x	x	26.4*	x	x	31.4*	7.8*
COc1ccc2c(c1)C(=O)C(=O)N2CC1COc2ccccc2O1 (centres undefined)	-8.9	1.2	19.8*	21.9	-3.7	25.3*	0.5
CCOC(=O)C1=C(c2ccccc2)NC(=S)NC1c1cccc([N+](=O)[O-])c1 (centres undefined)	-8.0	0.7	15.6	16.9	-1.4	x	x
CC(=NNC(=S)Nc1ccccc1Cl)c1ccccn1	x	x	12.8	x	x	x	x
CCOC(=O)[C@]12CCCC=C1N(Cc1ccc(OC)cc1)C(=O)[C@@H]2CC(=O)N1CCCC1	x	x	6.0	x	x	x	x
CCn1c(-c2cc(Cl)ccc2OC)n[nH]c1=S	36.9	-2.3	13.8	1.2	-4.0	x	x
C=CCS/C(N)=N\N=C\c1cc(Br)cc([N+](=O)[O-])c1O	-2.6	2.1	38.1*	13.4	0.2	29.8*	-2.4	BODIPY interf DR=>122
O=C(CSCc1ccccc1Br)NNC(=S)NCc1ccco1	-10.5	-2.0	39.5*	-22.7	-4.5	47.7*	8.8*
Cn1nccc1C(=O)N1CCc2ccccc21	-6.9	-2.5	86.9*	2.9	-3.3	-0.6	-0.8
Cc1n[nH]c(=S)n1-c1ccc(Cl)cc1	18.1	1.2	5.2	-2.4	0.7	x	x
Cc1nc(N2CCN(C(=O)COc3ccccc3C)CC2)c2c3c(sc2n1)CCCC3	x	x	5.7	x	x	x	x
C=CCn1c(-c2ccccc2[N+](=O)[O-])n[nH]c1=S	9.7	-1.8	1.3	-7.5	-4.4	x	x
O=C(CCc1ccccc1)N[C@H]1[C@H](OC(=O)c2cnccn2)CCC[C@@]12C(=O)N(Cc1ccccc1)c1ccccc12	x	x	-9.5	x	x	x	x
O=C(CN1CCN(c2nc(-c3ccccc3)cs2)CC1)Nc1ccc(Cl)cc1	x	x	-4.5	x	x	x	x
Cc1nc2ccccc2c(=O)n1/N=C/c1c(O)ccc2ccccc12	-2.9	5.0	5.1	-3.5	-2.4	x	x
O=[N+]([O-])c1ccc(NNS(=O)(=O)c2cc(Cl)ccc2Cl)nc1	-3.7	x	23.5*	4.5	-2.5	48.3*	72.2*
SMILES	A3G deaminase	CTSL1 counter	sPLA2-III inh	NALP1 yeast inh	APOBEC3A inh	sPLA2 confirm	BODIPY interf	others
COCCN=C1S/C(=C\c2cc(C)n(-c3ccc(F)cc3F)c2C)C(=O)N1C	x	x	19.0	x	x	x	x
CC(=O)c1c(C)nc2sc3c(=N)n(N)cnc3c2c1-c1ccc(Cl)cc1	-3.7	1.2	30.3*	8.3	1.3	3.6	-9.1
CCCCNS(=O)(=O)/C=C/c1cc2c(cc1CNC(=O)OC(C)(C)C)OCO2	x	x	2.6	x	x	x	x
N#CCC[C@@H]1CC[C@]2(CCCN(Cc3ccc(Br)cc3)C2)O1	x	x	21.7*	x	x	-5.2	-11.8
COC(=O)[C@]12C[C@H](CC(=O)N3CCSCC3)C(=O)N(Cc3cccc4ccccc34)C1=C[C@H](C(C)(C)C)O[C@@H]2C	x	x	11.6	x	x	x	x
Oc1ccccc1/C=N/NC(=S)NCCc1ccccc1	x	x	19.6*	4.2	x	21.3*	7.3*
CCN(CC)c1ccc(/C=N/NC(=O)c2nnn(-c3nonc3N)c2C(C)C)c(O)c1	-4.5	2.2	23.8*	15.4	-9.9	45.9*	7.6*
O=C(CCS(=O)(=O)c1ccccc1)Nc1ccc(F)cc1F	x	x	4.0	x	x	x	x
CCN(CC)c1ccc(/C=N/NC(=S)NC)c(O)c1	-7.0	4.4	21.2*	3.7	-2.4	36.6*	2.3	BODIPY interf DR=>122
CC(C)=CCC/C(C)=C/CC/C(C)=C/CC/C(C)=C/CC1=C(C)C(=O)c2ccccc2C1=O	0.8	0.8	1.7	5.8	0.2	x	x
CS/C(N)=N/N=C/c1cc(Br)cc(Br)c1O	-8.2	4.3	38.0*	7.4	-4.9	34.0*	6.8*
CCOc1ccc(-c2nc(S(=O)(=O)c3ccccc3)c(NC)o2)cc1	-9.2	-1.4	2.2	9.1	-1.8	x	x
Cc1nn(-c2ccccc2)c(C)c1C(=O)OCC(=O)N(C)C1CCS(=O)(=O)C1 (centres undefined)	1.0	-2.5	19.9*	9.8	0.4	-0.8	-8.4
O=C(CSc1nc2[nH]ncc2c(=O)[nH]1)NCc1ccc(F)cc1	-4.2	-3.2	95.9*	31.0	-4.9	4.7	-4.1
CCC[C@H]1[C@@H](OC(=O)N2CCN(c3ccccc3)CC2)CC[C@@]23CCCN2C(=O)CCC[C@@H]13	x	x	-14.0	x	x	x	x
COC(=O)[C@]12C[C@H](CC(=O)N3CCN(C(=O)C4CC4)CC3)C(=O)N(Cc3ccco3)C1=C[C@H](C(C)C)O[C@@H]2C1CC1	x	x	19.6*	x	x	-2.9	-20.2
CC12CC3(C)CC(C)(C1)CC(C(=O)NC(=S)N1CCOCC1)(C2)C3	-7.4	3.3	20.1*	15.3	-3.5	22.9*	-10.2
COc1ccccc1C(=O)NC1CCCCN(Cc2cccc(F)c2)C1=O (centres undefined)	x	x	-4.2	x	x	x	x
COc1ccc(N(CC(=O)N2CCCCCC2)S(C)(=O)=O)cc1Cl	-3.5	2.4	-0.4	20.9	-2.4	x	x
Cn1c(=O)cc(OCC(=O)N2CCN(c3ccccc3Cl)CC2)c2ccccc21	x	x	4.4	x	x	x	x
COc1ccccc1CCNC(=O)c1cc(-c2ccccn2)nc2ccccc12	-9.7	x	19.5*	x	-2.7	-7.1	-21.6
